Where “and” joins values, the source holds several entries; their conditions need not be identical. Equal entries are not always repeated. About 83,000 compounds went through this panel and 20% of them were active in at least one assay; those are over-represented in the sample as a whole.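 How to read the values: 0–100, growth inhibition (40 = 60% inhibited); 0, no net growth; -100 to 0, cell death (-40 = 40% of starting cells died; -100 = all dead).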 Calls of active or inactive are those of the source. Rule for the calls: active = growth percent below 10; inactive = the rest.
Columns and labels:
Test in all cases: NCI-60 one-dose screen, 48 h (100 = growth as untreated, 0 = no growth, -100 = all killed)
MOLT-4 leukemia = settings: 10 µM
SR leukemia = settings: 10 µM
OVCAR-8 ovarian = settings: 10 µM
OVCAR-5 ovarian = settings: 10 µM
OVCAR-4 ovarian = settings: 10 µM
SK-OV-3 ovarian = settings: 10 µM
IGROV1 ovarian = settings: 10 µM
OVCAR-3 ovarian = settings: 10 µM
NCI/ADR-RES ovarian = settings: 10 µM
T-47D breast = settings: 10 µM
BT-549 breast = settings: 10 µM
MDA-MB-435 melanoma = settings: 10 µM
SW-620 colon = settings: 10 µM
MCF7 breast = settings: 10 µM unless noted
HCT-116 colon = settings: 10 µM
HCC-2998 colon = settings: 10 µM
KM12 colon = settings: 10 µM
HS 578T breast = settings: 10 µM
RPMI-8226 leukemia = settings: 10 µM

C[C@@H]1C[C@@H]([C@H](O)CC2CC(=O)NC(=O)C2)C(=O)[C@@H](C)C1
growth (MOLT-4 leukemia): 3.71% (active) | growth (SR leukemia): 13.8% (inactive) | growth (OVCAR-8 ovarian): 3.4% (active) | growth (OVCAR-5 ovarian): 8.45% (active) | growth (OVCAR-4 ovarian): 12.8% (inactive) | growth (SK-OV-3 ovarian): 10.9% (inactive) | growth (IGROV1 ovarian): 11.3% (inactive) | growth (OVCAR-3 ovarian): 4.14% (active) | growth (NCI/ADR-RES ovarian): 0.354% (active) | growth (T-47D breast): 1.15% (active) | growth (BT-549 breast): 3.02% (active) | growth (MDA-MB-435 melanoma): 9.77% (active) | growth (SW-620 colon): 8.04% (active) | growth (MCF7 breast): 9.88% (active) | growth (HCT-116 colon): 0.0527% (active) | growth (HCC-2998 colon): 2.14% (active) | growth (KM12 colon): 5.65% (active)

Oc1c(Cl)cc(Cl)c2ccccc12.[Cu+2]
growth (MOLT-4 leukemia): 70.7% (inactive) | growth (SR leukemia): 31.4% (inactive) | growth (OVCAR-8 ovarian): 83% (inactive) | growth (OVCAR-5 ovarian): 127% (inactive) | growth (OVCAR-4 ovarian): 55.8% (inactive) | growth (SK-OV-3 ovarian): 87.2% (inactive) | growth (IGROV1 ovarian): 74.8% (inactive) | growth (OVCAR-3 ovarian): 79.7% (inactive) | growth (HS 578T breast): 88.9% (inactive) | growth (NCI/ADR-RES ovarian): 91.9% (inactive) | growth (T-47D breast): 82.9% (inactive) | growth (BT-549 breast): 106% (inactive) | growth (MDA-MB-435 melanoma): -83.4% (active) | growth (SW-620 colon): 88.3% (inactive) | growth (MCF7 breast): 74.3% (inactive) | growth (HCT-116 colon): 71.8% (inactive) | growth (HCC-2998 colon): 86% (inactive) | growth (KM12 colon): 98.9% (inactive)

CCOP(=O)(OCC)/C(C#N)=C/c1ccc(Br)cc1
growth (MOLT-4 leukemia): 92% (inactive) | growth (RPMI-8226 leukemia): 54.9% (inactive) | growth (OVCAR-8 ovarian): 100% (inactive) | growth (OVCAR-5 ovarian): 90.7% (inactive) | growth (OVCAR-4 ovarian): 98.4% (inactive) | growth (SK-OV-3 ovarian): 97.4% (inactive) | growth (OVCAR-3 ovarian): 112% (inactive) | growth (NCI/ADR-RES ovarian): 107% (inactive) | growth (T-47D breast): 90.8% (inactive) | growth (SW-620 colon): 105% (inactive) | growth (MCF7 breast): 92% (inactive) | growth (HCT-116 colon): 101% (inactive) | growth (HCC-2998 colon): 102% (inactive) | growth (KM12 colon): 109% (inactive)

O=C1C=Cc2ccccc2C1=O
growth (MOLT-4 leukemia): 95.2% (inactive) | growth (SR leukemia): 61.8% (inactive) | growth (RPMI-8226 leukemia): 93.6% (inactive) | growth (OVCAR-8 ovarian): 87.9% (inactive) | growth (OVCAR-5 ovarian): 120% (inactive) | growth (SK-OV-3 ovarian): 71.9% (inactive) | growth (IGROV1 ovarian): 77.7% (inactive) | growth (OVCAR-3 ovarian): 96.9% (inactive) | growth (NCI/ADR-RES ovarian): 93.8% (inactive) | growth (T-47D breast): 97.2% (inactive) | growth (SW-620 colon): 50.5% (inactive) | growth (MCF7 breast): 66.1% (inactive) | growth (HCT-116 colon): 87.7% (inactive) | growth (HCC-2998 colon): 112% (inactive) | growth (KM12 colon): 110% (inactive)

CC(C)C1(NC(=O)C2CC3c4cccc5[nH]cc(c45)CC3N(C)C2)OC2(O)C3CCCN3C(=O)C(Cc3ccccc3)N2C1=O (stereo not given)
growth (MOLT-4 leukemia): 65.8% (inactive) | growth (SR leukemia): 87.8% (inactive) | growth (RPMI-8226 leukemia): 108% (inactive) | growth (OVCAR-5 ovarian): 72.2% (inactive) | growth (OVCAR-4 ovarian): 70.9% (inactive) | growth (SK-OV-3 ovarian): 116% (inactive) | growth (IGROV1 ovarian): 108% (inactive) | growth (OVCAR-3 ovarian): 116% (inactive) | growth (HS 578T breast): 99.5% (inactive) | growth (NCI/ADR-RES ovarian): 102% (inactive) | growth (T-47D breast): 103% (inactive) | growth (BT-549 breast): 91.4% (inactive) | growth (MDA-MB-435 melanoma): 102% (inactive) | growth (SW-620 colon): 103% (inactive) | growth (MCF7 breast): 95.8% (inactive) | growth (HCT-116 colon): 95.8% (inactive) | growth (HCC-2998 colon): 105% (inactive) | growth (KM12 colon): 106% (inactive)

NNc1ccccc1
growth (MOLT-4 leukemia): 73.1% (inactive) | growth (SR leukemia): 53% (inactive) | growth (OVCAR-8 ovarian): 100% (inactive) | growth (OVCAR-5 ovarian): 90.2% (inactive) | growth (OVCAR-4 ovarian): 102% (inactive) | growth (SK-OV-3 ovarian): 99.6% (inactive) | growth (IGROV1 ovarian): 88.4% (inactive) | growth (OVCAR-3 ovarian): 97.7% (inactive) | growth (NCI/ADR-RES ovarian): 83.1% (inactive) | growth (T-47D breast): 53.9% (inactive) | growth (SW-620 colon): 64.5% (inactive) | growth (MCF7 breast): 86.8% (inactive) | growth (HCT-116 colon): 78.4% (inactive) | growth (HCC-2998 colon): 104% (inactive) | growth (KM12 colon): 64.7% (inactive)

S=C=NCCc1ccccc1
growth (MOLT-4 leukemia): 53.4% (inactive) | growth (SR leukemia): 6.81% (active) | growth (RPMI-8226 leukemia): -18.9% (active) | growth (OVCAR-5 ovarian): 33.2% (inactive) | growth (OVCAR-4 ovarian): 69.5% (inactive) | growth (SK-OV-3 ovarian): 122% (inactive) | growth (IGROV1 ovarian): 44.1% (inactive) | growth (OVCAR-3 ovarian): 72% (inactive) | growth (NCI/ADR-RES ovarian): 21.4% (inactive) | growth (T-47D breast): 40.4% (inactive) | growth (BT-549 breast): -20.2% (active) | growth (SW-620 colon): 56% (inactive) | growth (MCF7 breast): 20.3% (inactive) | growth (HCT-116 colon): 27.1% (inactive) | growth (KM12 colon): 41.9% (inactive)

Cc1ccc(NC(=O)CBr)cc1
growth (MOLT-4 leukemia): 98.4% (inactive) | growth (SR leukemia): 89.5% (inactive) | growth (RPMI-8226 leukemia): 102% (inactive) | growth (OVCAR-5 ovarian): 109% (inactive) | growth (OVCAR-4 ovarian): 102% (inactive) | growth (SK-OV-3 ovarian): 86.1% (inactive) | growth (OVCAR-3 ovarian): 112% (inactive) | growth (NCI/ADR-RES ovarian): 106% (inactive) | growth (T-47D breast): 98.5% (inactive) | growth (BT-549 breast): 139% (inactive) | growth (MDA-MB-435 melanoma): 102% (inactive) | growth (SW-620 colon): 92.8% (inactive) | growth (MCF7 breast): 93.5% (inactive) | growth (HCT-116 colon): 106% (inactive) | growth (HCC-2998 colon): 113% (inactive) | growth (KM12 colon): 109% (inactive)

COc1cc2c3cc1Oc1c(OC)c(OC)cc4c1C(Cc1ccc(cc1)Oc1cc(ccc1O)CC3N(C)CC2)N(C)CC4 (stereo not given)
growth (MCF7 breast): 33.8% [100 µM] (inactive) and -96.4% [100 µM] (active)

CC[C@@H](C)[C@@H]1NC(=O)C(NC(=O)C(CC(C)C)N(C)C(=O)C2CCCN2C(=O)C(C)O)C(C)OC(=O)C(Cc2ccc(OC)cc2)N(C)C(=O)C2CCCN2C(=O)C(CC(C)C)NC(=O)C(C)C(=O)C(C(C)C)OC(=O)C[C@H]1O (stereo not given in full)
growth (MOLT-4 leukemia): -15.8% (active) | growth (SR leukemia): 1.46% (active) | growth (RPMI-8226 leukemia): -27.5% (active) | growth (OVCAR-5 ovarian): -71.8% (active) | growth (OVCAR-4 ovarian): -30.8% (active) | growth (SK-OV-3 ovarian): -38.5% (active) | growth (IGROV1 ovarian): -40.4% (active) | growth (OVCAR-3 ovarian): -39.6% (active) | growth (NCI/ADR-RES ovarian): -43.2% (active) | growth (T-47D breast): -32.5% (active) | growth (BT-549 breast): -74.2% (active) | growth (SW-620 colon): -45.5% (active) | growth (MCF7 breast): -27.7% (active) | growth (HCT-116 colon): -28.8% (active) | growth (KM12 colon): -49.8% (active)

CCOC(=O)c1[nH]cnc1/N=N/N(C)N
growth (MCF7 breast): 69.3% [100 µM] (inactive) and -85.5% [100 µM] (active)

C[C@H]1CC[C@@]2(NC1)O[C@H]1C[C@H]3[C@@H]4CC[C@H]5C[C@@H](O)CC[C@]5(C)[C@H]4CC[C@]3(C)[C@H]1[C@@H]2C
growth (MCF7 breast): 29.5% [100 µM] (inactive) and 25.5% [100 µM] (inactive)

COC12C(COC(N)=O)C3=C(C(=O)C(C)=C(N)C3=O)N1CC1C2N1C (stereo not given)
growth (MOLT-4 leukemia): 7.02% (active) | growth (SR leukemia): 4.38% (active) | growth (RPMI-8226 leukemia): 51.7% (inactive) | growth (OVCAR-5 ovarian): 67.5% (inactive) | growth (OVCAR-4 ovarian): 70.5% (inactive) | growth (SK-OV-3 ovarian): 54.7% (inactive) | growth (IGROV1 ovarian): 24.4% (inactive) | growth (OVCAR-3 ovarian): 79.2% (inactive) | growth (NCI/ADR-RES ovarian): 66.9% (inactive) | growth (T-47D breast): 52.8% (inactive) | growth (BT-549 breast): 60% (inactive) | growth (MDA-MB-435 melanoma): 68.6% (inactive) | growth (SW-620 colon): 36.8% (inactive) | growth (MCF7 breast): 27.5% (inactive) | growth (HCT-116 colon): 44.3% (inactive) | growth (HCC-2998 colon): -4.28% (active) | growth (KM12 colon): 64.2% (inactive)

CC12OOC(c3ccccc31)c1c2ccc2ccccc12 (stereo not given)
growth (MOLT-4 leukemia): -58.3% (active) | growth (SR leukemia): -18.8% (active) | growth (RPMI-8226 leukemia): -33.8% (active) | growth (OVCAR-5 ovarian): 66.1% (inactive) | growth (OVCAR-4 ovarian): -57.7% (active) | growth (SK-OV-3 ovarian): 95.8% (inactive) | growth (OVCAR-3 ovarian): -92.4% (active) | growth (HS 578T breast): 91.6% (inactive) | growth (NCI/ADR-RES ovarian): 50.3% (inactive) | growth (T-47D breast): -28.8% (active) | growth (BT-549 breast): -82.2% (active) | growth (SW-620 colon): -52.1% (active) | growth (MCF7 breast): 48.5% (inactive) | growth (HCT-116 colon): -94.5% (active) | growth (HCC-2998 colon): -91.7% (active) | growth (KM12 colon): -53.1% (active)

CC[C@@]1(O)C[C@H](OC2CC(N(C)C)C(O)C(C)O2)c2c(cc3c(c2O)C(=O)c2c(O)ccc(O)c2C3=O)[C@H]1C(=O)OC (stereo not given in full)
growth (MOLT-4 leukemia): -19.5% (active) | growth (SR leukemia): -18.2% (active) | growth (RPMI-8226 leukemia): -32.6% (active) | growth (OVCAR-5 ovarian): -87% (active) | growth (OVCAR-4 ovarian): -44.2% (active) | growth (SK-OV-3 ovarian): -68.9% (active) | growth (IGROV1 ovarian): -68.3% (active) | growth (OVCAR-3 ovarian): -41.6% (active) | growth (NCI/ADR-RES ovarian): -64.1% (active) | growth (T-47D breast): -42% (active) | growth (BT-549 breast): -80.2% (active) | growth (MDA-MB-435 melanoma): -95.7% (active) | growth (SW-620 colon): -90.5% (active) | growth (MCF7 breast): -39.6% (active) | growth (HCT-116 colon): -70.5% (active) | growth (KM12 colon): -58.1% (active)

From PubChem BioAssay (NCI)
